# Reference: ChEMBL document CHEMBL4513216, “Probing the Open Global Health Chemical Diversity Library for Multistage-Active Starting Points for Next-Generation Antimalarials” (ACS Infect Dis, 2020)
# In all, about 69,000 compounds went through this assay and about 8,600 (12%) showed an effect of 50% or more. The sample holds strong results, similar compounds and a random draw of the others, so the mix is not that of the screen.
# Tested on: Plasmodium berghei
# Test: Screen against P. berghei liver stage (PbLuc), transformed with Luciferase, at 10uM
# Type: functional, HepG2
# Details: tested at 10 uM
row,SMILES,INHIBITION [%]
1,CC(=O)NCC1CCC2(CCN(c3ncc(C)cn3)CC2)O1 (stereo not given),-4.21
2,CC(Cn1cccn1)NCC(=O)NC1CCOCC1 (stereo not given),5.2
3,COCC(NC1CSCCSC1)c1ccnn1C (stereo not given),31.2
4,O=C(NCc1ccccc1CN1CCOCC1)c1ccc(Br)cc1F,62.3
5,CN1CCC(n2cc3nc(N)[nH]cc-3c2=O)CC1,43.3
6,CCCN1CCN(Cc2cn(CCC(N)=O)c3ccccc23)CC1,39.8
7,CN1CCCc2cc(NC(=O)N3CCOC(C(N)=O)C3)ccc21 (stereo not given),68.5
8,Cc1nc(CN2CCCC(CCc3c(F)cccc3F)C2)c[nH]1 (stereo not given),25.1
9,CC(C)c1noc(OCC(=O)N2CCCCC2C)n1 (stereo not given),-24.9
10,CCOc1ccc(Oc2cc(CN)ccn2)cc1,-5.69
11,COC(=O)CC(NC(=O)c1ccccc1OC)c1cccs1 (stereo not given),40
12,FC(F)(F)Cn1cc(NCc2cscn2)cn1,62
13,Cc1nn(C)c2c(NCCCn3cccn3)ncnc12,-43.4
14,O=C(NCc1ccccc1F)C1=NOC2(CCNC2)C1 (stereo not given),7.65
15,CC(C)(C)n1ncc2c1CCCC2NCc1ccc2ncccc2c1 (stereo not given),72.8
16,Cc1cc(C)c(CNC(=O)Cc2ccc3c(c2)CCCC3)c(=O)[nH]1,40
17,O=C1CCC(=O)N1Cc1ccc(C(=O)N2CCCC2c2cccs2)cc1 (stereo not given),-21.9
18,CCN(CC)C(=O)CNC(=O)c1ccc(-c2ccsc2)nc1C,34.5
19,O=c1[nH]c2ncccc2n1C1CCCC1,9
20,CN(C)CCn1c(=O)oc2ccc(NC(=O)N3CCCCCC3)cc21,17.5
21,O=C(c1ncncc1Cl)N1CCN(c2ccc(Cl)cc2)CC1,44
22,O=c1[nH]c2ncccc2n1C1CCCCC1,1.41
23,CN(Cc1ccc(CCC(C)(C)O)cc1)Cc1cccc(O)c1,22.5
24,O=C(NCC1Cn2nnc(-c3ccccc3)c2CO1)c1ccc[nH]1 (stereo not given),-29
25,Cn1ccc(C(=O)NC2CCC23CCN(C(=O)c2ccncc2)CC3)c1 (stereo not given),13.5
26,CC(c1ccc(F)cc1F)N1CCN(CCC(=O)NC(N)=O)CC1 (stereo not given),-8
27,COCc1noc(-c2ccc(N(C)Cc3ccc(C)o3)nc2)n1,-26.7

row,SMILES,INHIBITION [%]
1,CC(=O)Nc1nc(C(=O)N2CCCC2c2noc(C(C)C)n2)cs1 (stereo not given),40.9
2,COc1ccc(C2Nc3cc(Cl)ccc3C3=NCCN32)cc1O (stereo not given),28
3,CSc1nsc(SCC(=O)c2cc3c(cc2Cl)NC(=O)C3)n1,18.4
4,CCn1cc(CNc2ccc(F)c(F)c2)cn1,-8
5,CC(C)c1cc(C(=O)N2CCc3nc(C4CCCN4)ncc3C2)cs1 (stereo not given),28
6,COc1ccc(C(=O)N2CCCS2(=O)=O)cc1,-11.4
7,N#Cc1c(Cl)nsc1NCc1ccc(N2CCCC(C(N)=O)C2)cc1 (stereo not given),26.6
8,c1cnc(-c2cnc(N3CCCCC3)nc2C2CCCO2)cn1 (stereo not given),-14.1
9,COCCC(=O)N1CCC2(COCc3cnc(NCC4CC4)nc32)C1 (stereo not given),61.5
10,O=C(O)[C@@H]1OCC(=O)N(Cc2cccc(Cl)c2)[C@@H]1c1ccccc1,-25.3
11,O=C([C@H]1C[C@@H]2CCN(C3CCOCC3)C[C@@H]2O1)N1CCOCC1,-15.5
12,CCCc1cncnc1N1CCC(NCCc2nc(O)cc(O)n2)CC1,8.23
13,O=c1occ(CN2CCOCC2)c(O)c1CN1CCOCC1,3.19
14,O=C(NCCNc1ccc(C(F)(F)F)cn1)c1cncc(Br)c1,26.1
15,COCCN1C2(CCN(CC3CC3)C2)c2ccccc2S1(=O)=O (stereo not given),-54.9
16,Cc1cccc(CN2C[C@@H]3CN(C(=O)NC(C)C)C[C@@H]3C2=O)n1,-31.9
17,Cc1ccccc1CN(C)C(=O)CN1CCCCC1Cn1cncn1 (stereo not given),81.2
18,Cc1ncc(CN(C)C2CCCN(c3cccnn3)C2)s1 (stereo not given),58.3
19,O=C(CN1CCCC1Cn1cncn1)NCCOc1ccccc1 (stereo not given),36.1
20,CCc1ccc(C(=O)N2CCCC(n3nc(C)nc3C)C2)o1 (stereo not given),33.73
21,Cc1ccc(-c2nnc(CNC(=O)c3cccnc3)o2)cn1,30.4
22,C1CC(NCc2nnc(C3CC3)o2)CN(Cc2noc(C3CC3)n2)C1 (stereo not given),-19.9
23,CN1CCN(C2CCN(CCOc3ccccc3F)CC2)C1=O,-22.9
24,CCS(=O)(=O)CC(C)N(C)C(=O)COc1ccccc1C#N (stereo not given),-29.7
25,CC[C@@H]1N(CC2CC2)CCC[C@]12CCC(=O)N2,65.9
26,COc1cccc(COCC(=O)N2CCN(S(C)(=O)=O)CC2)c1,28.74
27,Cc1noc(NC(=O)c2ccc(Br)cc2)n1,91.5

row,SMILES,INHIBITION [%]
1,CC(=O)c1ccc(CNC(=O)c2cc(C)nn2C)nc1C,-34
2,CCn1cc(NC(=O)C2CCN(CC(=O)NC(C)(C)CC)CC2)cn1,10
3,O=C(C[C@@H]1COC[C@H]2CN(C3CCCC3)C[C@@H]12)NCc1cccnc1,20.6
4,Cc1csc2c(N3CCNC(C(=O)N4CCCC4)C3)ncnc12 (stereo not given),-10.1
5,Cc1cc(C)c(CNC(=O)N2CCN(c3cnccn3)CC2)c(=O)[nH]1,51.2
6,CSCCc1n[nH]c2c1CN(S(=O)(=O)c1cn(C)c(C)n1)CC2,-10.8
7,Cc1cc(O)nc(C2CN(CC3(O)CCOCC3)CCO2)n1 (stereo not given),-34.6
8,NC(=O)CCN(C(=O)c1cccc2c1OCO2)c1ccccc1,51.5
9,CN(C)CCN1CCC2[C@@H]1CCN2Cc1ccc2c(c1)OCO2 (stereo not given in full),-9.74
10,Oc1ccc(Cl)cc1CNCc1ccccc1C(F)(F)F,16.6
11,O=C(O)c1c(-c2cccnc2)ncc2c1CCN(Cc1cccnc1)C2,6.66
12,O=C1NCCCCC1NC(=O)N1CCCc2ccccc21 (stereo not given),34.2
13,CC1CCN(C[C@H]2CN3CC[C@H]2C[C@@H]3CNC(=O)Nc2ccsc2)CC1,77.7
14,Cc1oc(-c2cccc(F)c2F)nc1CN(C)CCO,11.3
15,CS(=O)(=O)c1nccn1Cc1ccc(C(N)=O)cc1,19.2
16,Cc1nc(CNC(=O)c2cc(COc3ccccc3)[nH]n2)n[nH]1,15.7
17,CC(C)=CCN1CCC(c2nnc(CN3CCN(C)CC3)n2C)CC1,25.4
18,CNC(=O)c1sccc1S(=O)(=O)Nc1ccc(C)cc1,61.1
19,NS(=O)(=O)CCNC(=O)c1nnn(-c2ccc(F)cc2)c1C1CC1,36.8
20,Cc1ccnc(OC[C@@]23CCO[C@@H]2CCN(C2CCC2)C3)n1,-16.9
21,CCN(CC)c1ncc2c(O)nc(C3CCNCC3)cc2n1,6.26
22,CC[C@H]1N(CC2CCC2)CCC[C@]12CCC(=O)N2Cc1ccncc1,19.8
23,COCCCSc1ccc(NCc2scnc2C)cc1,95.4
24,CC(=O)N1CCC(NC(=O)c2ccccc2-n2cnnn2)CC1,35.9
25,CCCc1nc(CN2CCN(C(C)c3nc(C4CC4)no3)CC2)no1 (stereo not given),-27.8
26,Clc1ccc(OCCNCCn2cccn2)cc1,9.14
27,COc1ccc(CN2C[C@@H]3CCCO[C@@H]3[C@H](NC(=O)CC3CC3)C2)cc1,-3.52

row,SMILES,INHIBITION [%]
1,Cc1ccc(-c2noc(CN3CCOC(Cn4cccn4)C3)n2)cc1 (stereo not given),48.6
2,CC(C)c1cc(=O)[nH]c(-n2nc(C3CC3)cc2N)n1,97
3,O=C(NC1CCC1)C1=NOC2(CCN(Cc3ccccc3)C2)C1 (stereo not given),57.9
4,CCc1cc(CNC(=O)N(C2CC2)C(C)c2ccco2)on1 (stereo not given),3.3
5,O=C(c1cccc(NCCOc2ccc(F)cc2)c1)N1CCOCC1,10.6
6,O=C(NCc1cccnc1-n1cncn1)c1cncc(Br)c1,43.8
7,COc1ccc(Cl)cc1C(C(=O)O)N(C)Cc1ccon1 (stereo not given),-73.6
8,O=C(CC1CC1)N[C@@H]1CN(c2ncccn2)C[C@@H]2CCCO[C@@H]21,-29.3
9,c1cnnc(N2CCCC(NCc3cccc4c3OCCO4)C2)c1 (stereo not given),-12.2
10,CC(OCc1ccccc1)C(=O)NCc1ccc(N(C)C)cc1 (stereo not given),33.3
11,Cc1ccccc1-n1cc(-c2ccnc(N[C@@H](CO)C(C)C)n2)cn1,8.7
12,O=C(C[S+]([O-])Cc1ccc(F)cc1Cl)NC1CCCC1 (stereo not given),66.7
13,Cc1cs/c(=N\C(=O)c2c3c(nc4onc(C)c24)CCC3)[nH]1,24.1
14,CC(C)[C@H]1CN(C(=O)CC2CCC2)C[C@@H]1N(C)C,3.06
15,CC(C)Oc1ccc2c(NC(=O)CNC(N)=O)nn(CC(F)(F)F)c2c1,29.7
16,c1cc(CNCC2CNc3ccnn3C2)cc(OC2CCCC2)n1 (stereo not given),60.7
17,CCc1cccc(OC2CN(C(=O)[C@@H](N)[C@@H](C)O)C2)c1,62.4
18,Cc1ccc(NC(=O)CN[C@H](C(N)=O)C(C)C)cc1F,10.7
19,Cc1noc(C)c1-c1cc(C2CCNCC2)ccn1,20.8
20,CC(=O)N1CCC2(CC1)C(=O)N(CC1CCN(C)CC1)c1ccccc12,-4.82
21,O=C(N1CCOCC1)N1CCc2ncnc(NC3CC3)c2CC1,26.8
22,CC(C)(C)c1nc(CN(Cc2cccs2)C2CCS(=O)(=O)C2)cs1 (stereo not given),59.4
23,Cc1cccc(CNC(=O)c2cccnc2N)c1,44.1
24,CNC(=O)C1Cn2ccnc2C2(CCN(Cc3nccs3)CC2)O1 (stereo not given),55.5
